# From PMC7862700, “An all-to-all approach to the identification of sequence-specific readers for epigenetic DNA modifications on cytosine”
# What was measured:
# Assay in all cases: DAPPL (digital affinity profiling via proximity ligation, sequencing); 10 mM Tris-HCl pH 7.5, 50 mM NaCl, 1 mM DTT, 4% glycerol, room temperature, 30 min; GST-TFs on glutathione beads, 16-mer random dsDNA library, 0.1% formaldehyde crosslink after washing; high values mean tight binding
# [1] = biological target: T1, FLI1 (Homo sapiens, UniProt Q01543 1-452); conditions: protein: recombinant; tags: N-terminal GST; dsDNA, one strand shown
# T1 sequence: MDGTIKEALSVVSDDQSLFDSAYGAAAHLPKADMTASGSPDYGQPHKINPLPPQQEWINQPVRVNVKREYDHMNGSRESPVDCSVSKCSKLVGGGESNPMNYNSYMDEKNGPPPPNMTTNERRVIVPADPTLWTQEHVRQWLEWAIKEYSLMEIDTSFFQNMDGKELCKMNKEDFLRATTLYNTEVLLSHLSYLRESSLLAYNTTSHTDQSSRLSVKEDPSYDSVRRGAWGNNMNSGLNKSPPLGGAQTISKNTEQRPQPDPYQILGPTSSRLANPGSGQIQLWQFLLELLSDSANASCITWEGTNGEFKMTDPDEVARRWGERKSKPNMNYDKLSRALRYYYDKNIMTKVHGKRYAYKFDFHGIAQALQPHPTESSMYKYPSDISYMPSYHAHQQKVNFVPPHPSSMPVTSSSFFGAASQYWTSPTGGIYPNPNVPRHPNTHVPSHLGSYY
# Method in brief: (§1)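 Human transcription factors were made in yeast as GST fusions, captured on glutathione beads and barcoded with DNA. With a tag-only sample included, the pool was incubated with 200 nmole of a random double-stranded 16-mer DNA library in Tris/NaCl/DTT/glycerol buffer at room temperature for 30 min, then crosslinked with 0.1% formaldehyde after washing, ligated by proximity, amplified and sequenced. For binding signal, each hexamer's read frequency for a factor is divided by its frequency for the tag-only sample.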
# [2] = biological target: T2, ELK1 (Homo sapiens, UniProt P19419 1-428); conditions: protein: recombinant; tags: N-terminal GST; dsDNA, one strand shown
# T2 sequence: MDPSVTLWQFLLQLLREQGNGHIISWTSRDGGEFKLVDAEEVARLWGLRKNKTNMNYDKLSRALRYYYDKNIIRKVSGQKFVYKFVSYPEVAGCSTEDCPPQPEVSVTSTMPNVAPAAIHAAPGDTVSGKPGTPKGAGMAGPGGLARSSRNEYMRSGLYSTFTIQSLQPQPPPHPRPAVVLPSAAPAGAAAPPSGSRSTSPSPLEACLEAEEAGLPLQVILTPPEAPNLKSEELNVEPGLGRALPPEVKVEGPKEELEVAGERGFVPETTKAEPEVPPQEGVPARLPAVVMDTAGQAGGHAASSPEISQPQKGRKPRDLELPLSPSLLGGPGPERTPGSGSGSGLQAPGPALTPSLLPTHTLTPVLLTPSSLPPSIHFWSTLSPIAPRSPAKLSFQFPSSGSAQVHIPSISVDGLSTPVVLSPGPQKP
# Method in brief: as §1
# [3] = biological target: T3, GABPA (Homo sapiens, UniProt Q06546 1-454); conditions: protein: recombinant; tags: N-terminal GST; dsDNA, one strand shown
# T3 sequence: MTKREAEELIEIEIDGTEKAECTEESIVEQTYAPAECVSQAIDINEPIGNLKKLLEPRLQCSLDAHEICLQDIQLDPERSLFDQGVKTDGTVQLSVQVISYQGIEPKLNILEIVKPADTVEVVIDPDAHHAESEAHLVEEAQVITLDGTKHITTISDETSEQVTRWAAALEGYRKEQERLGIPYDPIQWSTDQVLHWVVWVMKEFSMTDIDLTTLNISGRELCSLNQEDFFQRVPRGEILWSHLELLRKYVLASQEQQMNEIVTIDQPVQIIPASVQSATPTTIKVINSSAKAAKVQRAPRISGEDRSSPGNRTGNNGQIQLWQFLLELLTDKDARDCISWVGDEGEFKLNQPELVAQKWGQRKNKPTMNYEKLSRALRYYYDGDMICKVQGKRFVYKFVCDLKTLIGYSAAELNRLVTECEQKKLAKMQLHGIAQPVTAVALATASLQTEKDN
# Method in brief: as §1
# [4] = biological target: T4, ERG (Homo sapiens, UniProt P11308 1-479); conditions: protein: recombinant; tags: N-terminal GST; dsDNA, one strand shown
# T4 sequence: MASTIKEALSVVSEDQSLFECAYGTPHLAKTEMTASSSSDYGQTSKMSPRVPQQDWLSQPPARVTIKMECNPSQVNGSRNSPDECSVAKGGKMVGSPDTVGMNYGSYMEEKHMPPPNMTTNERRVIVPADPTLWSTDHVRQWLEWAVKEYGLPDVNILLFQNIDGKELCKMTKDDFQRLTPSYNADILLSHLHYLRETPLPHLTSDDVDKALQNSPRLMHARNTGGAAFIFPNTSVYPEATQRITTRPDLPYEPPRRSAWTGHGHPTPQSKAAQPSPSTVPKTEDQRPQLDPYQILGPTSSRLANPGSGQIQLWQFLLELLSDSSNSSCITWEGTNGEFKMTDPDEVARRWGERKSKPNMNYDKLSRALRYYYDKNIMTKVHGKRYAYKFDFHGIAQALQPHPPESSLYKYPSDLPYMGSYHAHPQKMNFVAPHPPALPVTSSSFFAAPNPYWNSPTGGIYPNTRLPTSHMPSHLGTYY
# Method in brief: as §1
# [5] = biological target: ELF1 (Homo sapiens, UniProt P32519 1-619); conditions: protein: recombinant; tags: N-terminal GST; dsDNA, one strand shown
# Method in brief: as §1
# [6] = biological target: T5, EHF (Homo sapiens, UniProt Q9NZC4 1-300); conditions: protein: recombinant; tags: N-terminal GST; dsDNA, one strand shown
# T5 sequence: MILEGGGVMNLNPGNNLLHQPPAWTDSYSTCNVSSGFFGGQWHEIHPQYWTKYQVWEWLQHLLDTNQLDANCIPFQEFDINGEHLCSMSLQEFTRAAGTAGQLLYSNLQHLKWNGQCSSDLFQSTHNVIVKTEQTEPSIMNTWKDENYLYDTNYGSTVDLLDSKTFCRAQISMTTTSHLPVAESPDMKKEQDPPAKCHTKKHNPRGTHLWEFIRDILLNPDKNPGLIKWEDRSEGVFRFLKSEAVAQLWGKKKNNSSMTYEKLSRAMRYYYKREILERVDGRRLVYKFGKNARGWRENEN
# Method in brief: as §1
# [7] = biological target: SPI1 (Homo sapiens, UniProt P17947 1-270); conditions: protein: recombinant; tags: N-terminal GST; dsDNA, one strand shown
# Method in brief: as §1
# [8] = biological target: SPIB (Homo sapiens, UniProt Q01892 1-262); conditions: protein: recombinant; tags: N-terminal GST; dsDNA, one strand shown
# Method in brief: as §1
# [9] = biological target: T6, ELK3 (Homo sapiens, UniProt P41970 1-407); conditions: protein: recombinant; tags: N-terminal GST; dsDNA, one strand shown
# T6 sequence: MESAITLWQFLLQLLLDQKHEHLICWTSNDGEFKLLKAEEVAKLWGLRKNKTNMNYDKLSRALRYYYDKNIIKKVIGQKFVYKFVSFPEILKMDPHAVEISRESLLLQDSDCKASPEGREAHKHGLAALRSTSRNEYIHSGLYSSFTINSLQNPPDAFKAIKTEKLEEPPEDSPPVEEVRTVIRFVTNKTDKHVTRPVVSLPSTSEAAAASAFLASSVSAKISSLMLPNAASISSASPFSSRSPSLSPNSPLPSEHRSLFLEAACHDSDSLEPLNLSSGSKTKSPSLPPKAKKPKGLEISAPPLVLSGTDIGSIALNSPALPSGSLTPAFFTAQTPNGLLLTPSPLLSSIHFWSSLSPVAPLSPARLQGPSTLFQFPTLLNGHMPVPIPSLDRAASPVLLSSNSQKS
# Method in brief: as §1
# [10] = biological target: T7, FEV (Homo sapiens, UniProt Q99581 1-238); conditions: protein: recombinant; tags: N-terminal GST; dsDNA, one strand shown
# T7 sequence: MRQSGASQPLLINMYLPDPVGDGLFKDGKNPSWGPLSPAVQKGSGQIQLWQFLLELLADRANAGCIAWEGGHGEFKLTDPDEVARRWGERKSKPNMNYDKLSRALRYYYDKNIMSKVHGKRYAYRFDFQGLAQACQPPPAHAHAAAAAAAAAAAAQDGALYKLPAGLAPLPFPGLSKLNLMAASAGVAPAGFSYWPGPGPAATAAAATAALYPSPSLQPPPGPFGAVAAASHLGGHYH
# Method in brief: as §1
# [11] = biological target: ETV5 (Homo sapiens, UniProt P41161 1-510); conditions: protein: recombinant; tags: N-terminal GST; dsDNA, one strand shown
# Method in brief: as §1
# [12] = biological target: HSF1 (Homo sapiens, UniProt Q00613 1-529); conditions: protein: recombinant; tags: N-terminal GST; chain copies: 3; dsDNA, one strand shown
# Method in brief: as §1
# [13] = biological target: T8, SPIC (Homo sapiens, UniProt Q8N5J4 1-248); conditions: protein: recombinant; tags: N-terminal GST; dsDNA, one strand shown
# T8 sequence: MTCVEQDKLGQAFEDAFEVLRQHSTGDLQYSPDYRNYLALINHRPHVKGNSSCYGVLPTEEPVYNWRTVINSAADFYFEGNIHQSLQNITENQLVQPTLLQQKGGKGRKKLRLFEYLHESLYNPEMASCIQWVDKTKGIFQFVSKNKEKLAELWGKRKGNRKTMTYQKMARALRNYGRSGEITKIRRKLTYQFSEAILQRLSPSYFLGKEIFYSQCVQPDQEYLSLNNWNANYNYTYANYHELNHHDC
# Method in brief: as §1
# [14] = biological target: ELF4 (Homo sapiens, UniProt Q99607 1-663); conditions: protein: recombinant; tags: N-terminal GST; dsDNA, one strand shown
# Method in brief: as §1
# [15] = biological target: T9, ELK4 (Homo sapiens, UniProt P28324-2 1-405); conditions: protein: recombinant; tags: N-terminal GST; dsDNA, one strand shown
# T9 sequence: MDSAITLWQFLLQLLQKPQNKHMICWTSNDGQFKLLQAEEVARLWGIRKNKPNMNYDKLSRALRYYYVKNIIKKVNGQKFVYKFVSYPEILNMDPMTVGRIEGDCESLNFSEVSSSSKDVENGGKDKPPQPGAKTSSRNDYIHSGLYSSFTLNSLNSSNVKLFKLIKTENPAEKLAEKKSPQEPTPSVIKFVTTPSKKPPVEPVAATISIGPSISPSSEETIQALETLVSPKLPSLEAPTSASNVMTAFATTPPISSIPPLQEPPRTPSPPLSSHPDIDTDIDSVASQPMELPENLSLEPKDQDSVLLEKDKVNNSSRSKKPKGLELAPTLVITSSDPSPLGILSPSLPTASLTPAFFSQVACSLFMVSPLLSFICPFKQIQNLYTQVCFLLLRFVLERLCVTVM
# Method in brief: as §1
# [16] = biological target: T10, ETV2 (Homo sapiens, UniProt O00321 1-342); conditions: protein: recombinant; tags: N-terminal GST; dsDNA, one strand shown
# T10 sequence: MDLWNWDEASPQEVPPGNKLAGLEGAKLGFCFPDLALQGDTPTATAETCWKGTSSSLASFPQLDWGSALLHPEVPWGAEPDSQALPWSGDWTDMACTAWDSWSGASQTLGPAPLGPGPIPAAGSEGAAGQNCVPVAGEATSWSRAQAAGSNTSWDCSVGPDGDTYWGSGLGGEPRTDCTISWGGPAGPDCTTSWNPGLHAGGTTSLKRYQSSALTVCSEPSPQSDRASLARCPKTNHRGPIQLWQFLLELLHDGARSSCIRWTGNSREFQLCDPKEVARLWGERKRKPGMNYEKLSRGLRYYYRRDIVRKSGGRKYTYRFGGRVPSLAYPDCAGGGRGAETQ
# Method in brief: as §1
# [17] = biological target: T11, ELF3 (Homo sapiens, UniProt P78545 1-371); conditions: protein: recombinant; tags: N-terminal GST; dsDNA, one strand shown
# T11 sequence: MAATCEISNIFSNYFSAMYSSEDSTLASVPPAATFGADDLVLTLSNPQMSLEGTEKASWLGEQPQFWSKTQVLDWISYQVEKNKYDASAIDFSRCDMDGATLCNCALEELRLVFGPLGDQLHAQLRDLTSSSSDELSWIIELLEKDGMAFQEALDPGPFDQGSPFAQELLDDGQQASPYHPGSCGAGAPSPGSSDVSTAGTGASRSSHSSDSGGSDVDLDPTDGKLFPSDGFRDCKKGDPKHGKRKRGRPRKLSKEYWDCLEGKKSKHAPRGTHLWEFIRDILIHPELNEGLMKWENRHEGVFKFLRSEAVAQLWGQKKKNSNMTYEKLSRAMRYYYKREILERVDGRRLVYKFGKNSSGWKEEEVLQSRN
# Method in brief: as §1
# [18] = biological target: CRX (Homo sapiens, UniProt O43186 1-299); conditions: protein: recombinant; tags: N-terminal GST; dsDNA, one strand shown
# Method in brief: as §1
# [19] = biological target: ETV1 (Homo sapiens, UniProt P50549 1-477); conditions: protein: recombinant; tags: N-terminal GST; dsDNA, one strand shown
# Method in brief: as §1
# Chain of ETV1 (P50549 whole entry): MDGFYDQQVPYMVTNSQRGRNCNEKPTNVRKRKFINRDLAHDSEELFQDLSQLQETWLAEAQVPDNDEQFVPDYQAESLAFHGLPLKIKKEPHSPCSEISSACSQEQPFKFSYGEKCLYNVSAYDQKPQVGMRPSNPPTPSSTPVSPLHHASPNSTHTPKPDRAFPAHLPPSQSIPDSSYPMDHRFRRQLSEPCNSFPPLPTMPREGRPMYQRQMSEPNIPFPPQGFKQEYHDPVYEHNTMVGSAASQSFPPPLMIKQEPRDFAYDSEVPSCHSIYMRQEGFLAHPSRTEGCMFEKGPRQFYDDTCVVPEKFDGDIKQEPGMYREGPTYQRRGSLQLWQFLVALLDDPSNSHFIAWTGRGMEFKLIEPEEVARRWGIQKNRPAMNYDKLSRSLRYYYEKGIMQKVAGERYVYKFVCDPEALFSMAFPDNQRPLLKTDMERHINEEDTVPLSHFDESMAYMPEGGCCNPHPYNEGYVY
# Chain of HSF1 (Q00613 whole entry): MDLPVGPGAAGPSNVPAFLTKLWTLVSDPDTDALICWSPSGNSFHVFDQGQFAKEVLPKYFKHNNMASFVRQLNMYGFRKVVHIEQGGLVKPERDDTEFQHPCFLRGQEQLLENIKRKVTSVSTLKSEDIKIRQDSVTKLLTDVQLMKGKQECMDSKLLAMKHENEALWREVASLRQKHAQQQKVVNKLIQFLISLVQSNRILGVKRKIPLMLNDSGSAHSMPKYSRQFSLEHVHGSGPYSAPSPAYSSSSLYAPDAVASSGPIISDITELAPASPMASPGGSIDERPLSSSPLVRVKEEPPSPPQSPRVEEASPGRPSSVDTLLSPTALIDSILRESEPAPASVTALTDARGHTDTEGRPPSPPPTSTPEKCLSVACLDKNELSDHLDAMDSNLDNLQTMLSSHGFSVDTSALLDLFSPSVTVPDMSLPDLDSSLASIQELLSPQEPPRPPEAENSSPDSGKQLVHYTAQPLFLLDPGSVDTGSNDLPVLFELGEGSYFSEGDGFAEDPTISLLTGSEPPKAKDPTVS
# Chain of ELF4 (Q99607 whole entry): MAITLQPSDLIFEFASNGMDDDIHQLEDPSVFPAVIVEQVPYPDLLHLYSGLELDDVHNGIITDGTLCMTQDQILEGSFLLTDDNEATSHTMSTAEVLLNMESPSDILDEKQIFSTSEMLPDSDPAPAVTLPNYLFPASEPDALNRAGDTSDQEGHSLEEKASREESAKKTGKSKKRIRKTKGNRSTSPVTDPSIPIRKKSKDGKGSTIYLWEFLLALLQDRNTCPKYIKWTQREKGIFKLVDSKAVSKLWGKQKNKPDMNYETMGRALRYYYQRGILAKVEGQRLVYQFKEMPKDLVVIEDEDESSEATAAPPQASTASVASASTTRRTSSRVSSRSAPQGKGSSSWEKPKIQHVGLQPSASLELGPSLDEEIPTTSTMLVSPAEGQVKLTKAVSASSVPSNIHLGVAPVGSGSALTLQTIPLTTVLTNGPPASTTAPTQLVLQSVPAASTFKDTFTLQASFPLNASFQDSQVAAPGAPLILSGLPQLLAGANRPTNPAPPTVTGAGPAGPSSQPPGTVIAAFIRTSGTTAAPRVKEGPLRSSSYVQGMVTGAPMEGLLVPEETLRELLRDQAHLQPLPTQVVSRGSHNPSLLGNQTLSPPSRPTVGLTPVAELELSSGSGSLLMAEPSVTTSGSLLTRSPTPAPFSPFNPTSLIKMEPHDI
# Chain of ELF1 (P32519 whole entry): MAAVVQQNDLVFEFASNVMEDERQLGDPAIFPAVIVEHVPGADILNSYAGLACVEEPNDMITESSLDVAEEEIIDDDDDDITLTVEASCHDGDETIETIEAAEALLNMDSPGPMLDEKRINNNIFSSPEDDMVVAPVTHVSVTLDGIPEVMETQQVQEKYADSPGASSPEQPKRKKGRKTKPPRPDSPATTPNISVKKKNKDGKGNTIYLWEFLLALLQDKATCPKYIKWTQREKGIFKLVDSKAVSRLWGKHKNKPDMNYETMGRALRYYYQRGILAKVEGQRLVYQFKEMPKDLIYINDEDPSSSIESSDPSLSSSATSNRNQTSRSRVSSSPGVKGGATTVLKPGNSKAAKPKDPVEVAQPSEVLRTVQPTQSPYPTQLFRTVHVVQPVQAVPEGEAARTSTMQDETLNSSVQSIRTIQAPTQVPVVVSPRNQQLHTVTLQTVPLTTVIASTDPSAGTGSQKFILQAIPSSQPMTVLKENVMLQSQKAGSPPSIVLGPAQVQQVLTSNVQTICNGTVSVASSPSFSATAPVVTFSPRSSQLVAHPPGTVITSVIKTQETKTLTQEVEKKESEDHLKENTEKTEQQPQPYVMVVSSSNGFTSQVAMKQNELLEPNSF
# Chain of SPIB (Q01892 whole entry): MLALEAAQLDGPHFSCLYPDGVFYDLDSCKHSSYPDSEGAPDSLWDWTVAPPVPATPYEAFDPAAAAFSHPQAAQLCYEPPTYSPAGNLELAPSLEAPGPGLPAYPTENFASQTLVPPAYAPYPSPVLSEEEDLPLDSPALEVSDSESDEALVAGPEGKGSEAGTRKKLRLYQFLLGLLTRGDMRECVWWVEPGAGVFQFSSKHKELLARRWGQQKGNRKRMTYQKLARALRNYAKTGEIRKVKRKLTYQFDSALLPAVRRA
# Chain of ETV5 (P41161 whole entry): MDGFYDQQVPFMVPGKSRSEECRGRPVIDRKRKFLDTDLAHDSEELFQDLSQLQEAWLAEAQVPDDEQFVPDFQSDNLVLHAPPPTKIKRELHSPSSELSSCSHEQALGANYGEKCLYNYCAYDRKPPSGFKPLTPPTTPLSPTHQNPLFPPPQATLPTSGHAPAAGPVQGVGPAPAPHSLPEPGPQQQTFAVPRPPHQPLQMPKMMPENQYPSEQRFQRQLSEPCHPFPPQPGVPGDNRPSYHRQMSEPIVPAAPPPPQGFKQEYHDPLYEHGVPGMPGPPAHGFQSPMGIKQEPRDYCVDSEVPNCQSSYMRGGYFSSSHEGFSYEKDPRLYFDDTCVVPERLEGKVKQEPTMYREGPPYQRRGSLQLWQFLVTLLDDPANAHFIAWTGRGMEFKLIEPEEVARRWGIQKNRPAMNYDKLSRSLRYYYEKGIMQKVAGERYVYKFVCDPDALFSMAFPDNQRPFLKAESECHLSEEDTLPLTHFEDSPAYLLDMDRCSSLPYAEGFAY
# Chain of CRX (O43186 whole entry): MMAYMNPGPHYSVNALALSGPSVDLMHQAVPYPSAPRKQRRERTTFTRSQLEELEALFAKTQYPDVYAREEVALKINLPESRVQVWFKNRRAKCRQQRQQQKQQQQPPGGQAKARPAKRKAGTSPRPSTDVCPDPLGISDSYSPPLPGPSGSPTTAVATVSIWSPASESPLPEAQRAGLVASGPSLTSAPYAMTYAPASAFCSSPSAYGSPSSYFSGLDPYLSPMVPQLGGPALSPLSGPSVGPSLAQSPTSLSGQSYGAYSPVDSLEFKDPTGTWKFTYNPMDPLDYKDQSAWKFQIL
sequence,measurement,setting,value
ACGCTA,binding signal,[1],"1.14 fold enrichment (6-mer frequency, TF over GST control)"
same,binding signal,[2],"1.18 fold enrichment (6-mer frequency, TF over GST control)"
same,binding signal,[3],"1.14 fold enrichment (6-mer frequency, TF over GST control)"
same,binding signal,[4],"1.2 fold enrichment (6-mer frequency, TF over GST control)"
same,binding signal,[5],"1.15 fold enrichment (6-mer frequency, TF over GST control)"
same,binding signal,[6],"1.1 fold enrichment (6-mer frequency, TF over GST control)"
same,binding signal,[7],"1.19 fold enrichment (6-mer frequency, TF over GST control)"
same,binding signal,[8],"1.07 fold enrichment (6-mer frequency, TF over GST control)"
same,binding signal,[9],"1.27 fold enrichment (6-mer frequency, TF over GST control)"
same,binding signal,[10],"1.13 fold enrichment (6-mer frequency, TF over GST control)"
same,binding signal,[11],"1.17 fold enrichment (6-mer frequency, TF over GST control)"
same,binding signal,[12],"1.12 fold enrichment (6-mer frequency, TF over GST control)"
same,binding signal,[13],"1.09 fold enrichment (6-mer frequency, TF over GST control)"
same,binding signal,[14],"1.25 fold enrichment (6-mer frequency, TF over GST control)"
same,binding signal,[15],"1.06 fold enrichment (6-mer frequency, TF over GST control)"
same,binding signal,[16],"1.28 fold enrichment (6-mer frequency, TF over GST control)"
same,binding signal,[17],"1.17 fold enrichment (6-mer frequency, TF over GST control)"
same,binding signal,[18],"1.18 fold enrichment (6-mer frequency, TF over GST control)"
same,binding signal,[19],"1.09 fold enrichment (6-mer frequency, TF over GST control)"
